Several values for one entry are separate records, joined by “and”; a condition that tells them apart may be missing. Equal entries are not always repeated. The whole screen tested about 140,000 compounds, of which about 1,200 (0.86%) were called active. Rule as the data show it: active = activity change below about -25%; inactive = the rest. The entries come from a sample that favours actives as a whole. More than one record can exist for a structure, and the calls need not agree.
molecular target: Inositol hexakisphosphate kinase 1 (Homo sapiens) (UniProt Q92551); assay: Primary qHTS assay for small molecule inhibitors of Inositol hexaphosphate kinase 1 (IP6K1); conditions: ADP-Glo luminescence, 2 h, stronger effect = lower value; also: series mostly up to about 58 µM
Source text: Assay Provider: Huijun Wei, M.S., Ph.D. School of Medicine, Johns Hopkins University, Baltimore, MD Inositol hexakisphosphate kinases (IP6Ks) catalyze pyrophosphorylation of inositol hexakisphosphate (IP6) into inositol 5-diphospho-1,2,3,4,6-pentakisphosphate (IP7), which is involved in numerous areas of cell physiology including glucose homeostasis, blood coagulation and neurological development. Inhibition of IP6Ks may be effective for the treatment of Type II diabetes, thrombosis, and psychiatric disorders. We performed a quantitative high throughput screen (qHTS) of 158,410 compounds for IP6K1 inhibitors using ankinase activity ADP-Glo Max assay. […] Medicinal chemistry SAR efforts in three chemical series identified potent IP6K1 inhibitors, which were further validated in an orthogonal LC-MS IP7 analysis.
PROTOCOL TABLE SEQUENCE No. (e.g., 1, 2, 3, etc.); […] (e.g., Cells, Incubation, Reagent, etc.); VALUE and DESCRIPTION. 1. Reagent, 3 uL of 1.3 mM ATP and 130 uM IP6 mixture in assay buffer was dispensed to a white, 1536-well assay plate. 2. Compound, 23 nL of compounds of the top two doses (57.5 uM and 19.1 uM final concentration) of the libraries were dispensed into the mixture using the Kalypsis pintool. 3. Reagent, 1 uL of 2.4 uM IP6K1 was dispensed to the assay plates. 4. Incubation, 2 hr incubation at room temperature. 5. Reagent, 2 uL of ADP-Glo reagent was added to the wells. 6. Incubation, 1 hr incubation at room temperature. 7. Reagent, 4 uL or ADP-Glo substate was added to the wells. 8. Incubation, 45 min incubation at room temperature. 9. Detection, luminescence signal was detected using the ViewLux microplate imager (PerkinElmer).
% is scaled to controls: 0 for no effect and ±100 for the full control effect.

Chain of Inositol hexakisphosphate kinase 1 (Homo sapiens) (Q92551 whole entry, looked up): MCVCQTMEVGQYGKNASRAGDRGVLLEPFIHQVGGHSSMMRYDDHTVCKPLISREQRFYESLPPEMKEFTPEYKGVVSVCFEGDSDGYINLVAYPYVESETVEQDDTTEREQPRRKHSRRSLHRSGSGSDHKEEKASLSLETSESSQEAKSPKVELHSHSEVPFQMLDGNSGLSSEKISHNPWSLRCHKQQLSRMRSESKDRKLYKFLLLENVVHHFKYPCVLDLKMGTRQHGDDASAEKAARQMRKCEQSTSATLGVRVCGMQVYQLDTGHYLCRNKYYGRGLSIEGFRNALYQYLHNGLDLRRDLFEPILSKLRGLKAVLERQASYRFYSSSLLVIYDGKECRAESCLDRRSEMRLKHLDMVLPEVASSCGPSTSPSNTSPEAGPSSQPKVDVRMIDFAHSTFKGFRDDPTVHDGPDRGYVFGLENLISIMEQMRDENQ

Row | Structure (SMILES) | activity change
1 | CC1=C[C@@H](CNC(C)C)[C@H](C(C)C)C[C@H]1Cc1nnc(-c2ccc(N(C)C)cc2)o1 | -0.243% (inactive)
2 | CC(C)OCCCNC(=O)c1cc(-c2ccc(C(F)(F)F)cc2)nc2c1cnn2C | -2.02% (inactive)
3 | Cc1ccccc1C(=O)N1CCCC(C(=O)N2CCC(N3CCOC3=O)CC2)C1 (stereo not drawn) | -1.11% (inactive)
4 | CCNC(=O)CCc1c(CC)nn(-c2ccc(F)cc2)c1Oc1ccccc1 | 1.63% (inactive)
5 | C#C[C@]1(O)CC[C@H]2[C@@H]3CCC4=C/C(=N/O)CC[C@@H]4[C@H]3CC[C@@]21CC | -79.6% (active)
6 | COc1ccc(-c2onc(C)c2C)cc1S(=O)(=O)NCc1cccs1 | 41.7% (inactive)
7 | Cc1ccc2c(c1)N(CC(=O)NCCCN1CCCCC1)C(=O)c1cccnc1O2 | -101% (active)
8 | Cc1ccc(CN2C(=O)[C@@H]3C[C@@H](O)CN3C3(CN(Cc4ccc(C(F)(F)F)cc4)C3)C2=O)o1 | -6.91% (inactive)
9 | COc1ccc(-c2nc3ccncc3[nH]2)cc1 | -18.1% (inactive) and -33.5% (active)
10 | CCCS(=O)(=O)N1CCC(N2CC(OCCOC)C23CCCCC3)CC1 (stereo not drawn) | -5.2% (inactive)
11 | CCOC(=O)c1scc(-c2ccccc2)c1S(=O)(=O)Nc1ccccc1F | -14.6% (inactive)
12 | O=C(Nc1ccc(F)cc1)c1nc2cccnc2n(Cc2ccccc2)c1=O | 14.3% (inactive)
13 | O=C1CCN(C(=O)[C@H](Cc2ccccc2)NC(=O)NC2CCCCC2)CCCOCCN1 | 9.58% (inactive)
14 | COc1ccc(Nc2cnc3ccc(-c4ccc(OC)nc4)nn23)cc1 | -13.5% (inactive)
15 | Cc1n[nH]c(C)c1CNC(=O)C1Cn2cccc2C(=O)N1Cc1ccccc1 (stereo not drawn) | -3.14% (inactive)
16 | Cn1ncc2c(C(=O)N3CCN(c4ncccn4)CC3)cc(-c3ccc(C(F)(F)F)cc3)nc21 | 2.25% (inactive)
17 | Cc1cc(C)cc(N2CCC(NS(=O)(=O)c3cn(C)c(C)n3)C2=O)c1 (stereo not drawn) | -1.58% (inactive)
18 | COc1ccccc1N1CCN(S(=O)(=O)CCNC(=O)COc2ccc(F)cc2)CC1 | -44.5% (active)
19 | C(=C\c1ccccc1)/CN1CCN(c2ncncn2)CC1 | -5.21% (inactive)
20 | COc1ccccc1NC(=O)C1=C(C)Nc2ncnn2C1c1sccc1C (stereo not drawn) | -0.661% (inactive)
21 | CCOc1ccc(C(=O)N2CCC(c3n[nH]c(=O)n3-c3ccccc3)CC2)cc1OCC | -6.36% (inactive)

Row | Structure (SMILES) | activity change
22 | COC(=O)[C@H](NC(=O)[C@@H]1C[C@H](NC(=O)Nc2ccc(F)cc2F)CN1C(C)=O)C(C)C | -6.82% (inactive)
23 | COc1ccc(CCC(=O)NCCc2csc(-c3ccc(Cl)cc3)n2)cc1 | -1.97% (inactive)
24 | COc1ccc(Nc2ccnc(N3CCCC(C(=O)NCc4ccc(C(F)(F)F)cc4)C3)n2)cc1 (stereo not drawn) | -7.37% (inactive)
25 | CCN(Cc1ccccc1)C(=O)CCc1ccc2c(c1)CN(C(=O)NC(C)C)CCO2 | -13.8% (inactive)
26 | Cc1cc(N2CCC3(CC2)CC(c2ccccc2)C(=O)N3C)ncn1 (stereo not drawn) | 10.4% (inactive)
27 | COc1ccccc1-c1ccc(CN2CCC(NC(=O)c3ccc(Cl)nc3)C2)cc1 (stereo not drawn) | 8.29% (inactive)
28 | CC(C)NC(=O)N1CCN(c2ccc3nnc(C4CC4)n3n2)CC1 | 5.65% (inactive)
29 | CSc1ccc(-c2ccc(C=O)cc2)cc1 | -28.5% (active)
30 | Cc1ccccc1CC(=O)N1CCCC(n2cc(-c3nc(-c4ccccc4)no3)nn2)C1 (stereo not drawn) | 9.4% (inactive)
31 | COc1ccc(N2CCN(S(=O)(=O)CCNC(=O)C(c3ccccc3)c3ccccc3)CC2)cc1 | 23.7% (inactive)
32 | O=C(CC1CCCN(c2cnn(CC3CC3)c(=O)c2)C1)N1CCCC1 (stereo not drawn) | 15.7% (inactive)
33 | CCOC(=O)c1cc2c(=O)n3ccccc3nc2n(CC2CCCO2)c1=NC(=O)c1ccc(C(C)(C)C)cc1 (stereo not drawn) | -2.99% (inactive)
34 | CCOc1ccccc1C(=O)N1CCC(Oc2ncccc2C(=O)N(C)C)C1 (stereo not drawn) | 17.8% (inactive)
35 | N#Cc1ccc(C(=O)Nc2ccc([C@H]3OCC(=O)N(Cc4cccnc4)[C@@H]3CO)cc2)cc1 | -3.68% (inactive)
36 | COc1ccc(CNC(=O)c2noc(-c3ccc(F)cc3)n2)cc1 | 7.64% (inactive)
37 | O=C(NC1CCN(c2nccc(Nc3ccccc3Cl)n2)CC1)c1ccccn1 | 0.678% (inactive)
38 | COc1ccc(Cn2c(=O)c(C(=O)N3CCN([S+](=O)([O-])c4c(C)noc4C)CC3)nc3cccnc32)cc1 | 10.5% (inactive)
39 | COc1ccc(C2Cn3nnc(C(=O)N4CCC(C(=O)NCc5ccc(C)cc5)CC4)c3CO2)cc1 (stereo not drawn) | -5.17% (inactive)
40 | COc1ccccc1-c1cc(-c2cn[nH]c2)c2onc(C)c2n1 | -25.3% (active)
41 | CCOC(=O)c1ccc(NC(=O)CCn2cnnn2)cc1 | 7.68% (inactive)
42 | CCC(=O)Nc1cccc(-c2nc3cc(C)ccc3o2)c1 | -27.3% (active)

Row | Structure (SMILES) | activity change
43 | COc1cccc(CN2CCOC[C@H](Oc3ccccc3)C2)c1 | 7.17% (inactive)
44 | CCc1ccccc1N1CC(c2nc3ccccc3n2CCCCOc2ccccc2)CC1=O (stereo not drawn) | -28.8% (active)
45 | Cc1ccc(-c2onc(C)c2C)cc1S(=O)(=O)Nc1ccccn1 | -25.5% (active)
46 | CCOC(=O)c1ccc(NC(=O)CSc2nc3c([nH]c4ccccc43)c(=O)n2C)cc1 | 32.9% (inactive)
47 | Cc1ccncc1C(=O)N1CCC(Cn2c(C)cnc2-c2cccnc2)CC1 | 7.69% (inactive)
48 | CN(CC1CCN(CCc2cccc(F)c2)CC1)C(=O)c1cn2cccnc2n1 | 28.9% (inactive)
49 | O=C(NCC1CCCCC1)[C@@H]1CCCN1c1ccnc2ccnn12 | -2.98% (inactive)
50 | Cc1ccc(-c2nnc3ccc(-c4ccoc4)nn23)nc1 | -36.1% (active)
51 | O=C(OCCN1CCOCC1)c1cccnc1Nc1cccc(C(F)(F)F)c1 | -58.6% (active)
52 | COc1ccccc1N1CCCc2ncc(C(=O)N3CCCC[C@@H]3c3ccccc3)cc21 | -3.23% (inactive)
53 | COc1ccc(-c2ccc3ncc(Nc4ccc(C(F)(F)F)cc4)n3n2)cn1 | -13.9% (inactive)
54 | Cc1ccc(C2(O)CCN(c3nccc(CCC(F)(F)F)n3)CC2)nc1 | -3.3% (inactive)
55 | CCc1ccc(CN(C)C(=O)c2ccc3oc(-c4cccc(F)c4)nc3c2)nc1 | 12.9% (inactive)
56 | O=C(NC1CCCCCC1)C1CCCN(Cc2cccc(-c3cccs3)c2)C1 (stereo not drawn) | 8.71% (inactive)
57 | c1cc(-c2nc3ccncc3[nH]2)ccn1 | 3.83% (inactive) and 13.8% (inactive)
58 | O=C(NC1CCN(Cc2ccccc2)CC1)c1ccc(Cn2c(=O)c3ccccc3n(Cc3cccc(F)c3)c2=O)cc1 | 6.69% (inactive)
59 | CSCC(=O)N1CCC2(CC1)CC(c1ccccc1)CN(C)C2 (stereo not drawn) | 3.1% (inactive)
60 | Cc1ccc(-c2cc(C(=O)Oc3ccccc3Cl)no2)cc1C | -29.7% (active)
61 | Cc1cccc(C(=O)NCCC2CCN(C(=O)Nc3ccc(F)cc3F)CC2)c1 | -7.16% (inactive)
62 | CCc1ccc(NC(=O)c2cc(S(=O)(=O)NC3CCCCCC3)ccc2F)cc1 | -6.25% (inactive)
63 | O=c1cc(-c2cccnc2)oc2c(-c3cccc(CO)c3)nccc12 | -18.5% (inactive)

Row | Structure (SMILES) | activity change
64 | O=S(=O)(N[C@@H]1CCOC[C@H]1Oc1ccccn1)c1ccc(Cl)s1 | -5.56% (inactive)
65 | O=[S+]([O-])(c1ccccc1)N1CC2(COCCN(Cc3cc(F)ccc3F)C2)C1 | 8.88% (inactive)
66 | O=C(c1ccccc1Cl)N1CCN(C(=O)c2nc3cccnc3n(Cc3ccccc3)c2=O)CC1 | -2.58% (inactive)
67 | COc1ccc2[nH]c3c(c2c1)CCNC31CCN(C(=O)c2ccccc2)CC1 | 15.7% (inactive)
68 | Cc1ccc(NC(=O)c2nc(S(=O)(=O)Cc3cccc(C)c3)ncc2Cl)cc1 | -17.5% (inactive)
69 | CCc1cccc(NC(=O)c2cnc(N3CCOCC3)c3ccccc23)c1 | -10.5% (inactive)
70 | Cc1nn(-c2ccccc2)c2c1C(C)N(C1CCN(C(=O)C(C)C)CC1)C2=O (stereo not drawn) | 2.6% (inactive)
71 | CC[C@@]1(C(=O)O)C[C@H](C(=O)N(C)CC(=O)O)[C@H](c2ccc(OC)cc2)N1C | 9.58% (inactive)
72 | Cc1ccncc1C(=O)N1CCC2(CC1)CC(c1ccccc1)C(=O)N2C (stereo not drawn) | -28.9% (active)
73 | COc1cccc(Nc2n[nH]c(C(O)c3cccc(C(F)(F)F)c3)n2)c1 (stereo not drawn) | -3.83% (inactive)
74 | COc1ccc(-n2nc(C3CCN(Cc4ccccn4)CC3)[nH]c2=O)cc1 | 7.19% (inactive)
75 | O=C(NCCc1ccccc1F)c1ccc2nnc(-c3ccc(F)cc3)n2c1 | 1.1% (inactive)
76 | N#CSc1cc(SC#N)c(N)nc1N | -42.8% (active)
77 | COc1ccccc1-c1cccc(C(=O)N2CCN(C(=O)Cc3ccc(F)cc3)CC2)c1 | 5.42% (inactive)
78 | Cc1ccc2c(c1)N(CC(=O)NCCc1ccc(Cl)cc1)C(=O)c1cccnc1O2 | -4.44% (inactive)
79 | Cc1ccccc1Cc1c(C)nc2c(C(=O)N3CCc4c(c(-c5nncn5C)nn4C)C3)cnn2c1C | 9.9% (inactive)
80 | COc1ccc(-c2ccc3ncn(Cc4ccccc4)c(=O)c3n2)cc1OC | 7.2% (inactive)
81 | Cc1cccc(-n2ncc(C(=O)N3CCc4ccccc4C3)c2C2CCN(C(=O)OC(C)(C)C)CC2)c1 | 32.7% (inactive)
82 | CCCC(C)N1CC2(CCN(C(=O)c3csc(C(C)C)n3)CC2)OC1=O (stereo not drawn) | 4.73% (inactive)
83 | COC(=O)c1ccc(CO[C@H]2CCC=C3C[C@@H](O)CC[C@@]32C)cc1 | 17.7% (inactive)

Source: PubChem BioAssay AID1645851 (National Center for Advancing Translational Sciences (NCATS), 2021)
